# Test results from publication PMC11062922 (Nature Chemical Biology, 2023).
# Like-named read-outs stand apart in the source and are kept apart here.
# Key:
# LATS1 = conditions: read-out: apparent Kd, n = 1
# MAP2K2 = conditions: read-out: apparent Kd, n = 1
# [1] = compound concentrations:100 nM and 1000 nM (sheet 'Lestaurtinib' of Supplementary Table 1),run:Lestaurtinib_02624_R1,Plate:MR020
# [2] = compound concentrations:100 nM and 1000 nM (sheet 'Lestaurtinib' of Supplementary Table 1),run:Lestaurtinib_02624_R2,Plate:MR020
# [3] = compound concentrations:100 nM and 1000 nM (sheet 'Lestaurtinib' of Supplementary Table 1),run:Lestaurtinib_02624_R3,Plate:MR020
# [4] = compound concentrations:100 nM and 1000 nM (sheet 'Lestaurtinib' of Supplementary Table 1),run:Lestaurtinib_02724_R1,Plate:MR021
# [5] = compound concentrations:100 nM and 1000 nM (sheet 'Lestaurtinib' of Supplementary Table 1),run:Lestaurtinib_02752_R1,Plate:MR025
# [6] = compound concentrations:100 nM and 1000 nM (sheet 'Lestaurtinib' of Supplementary Table 1),run:Lestaurtinib_02752_R2,Plate:MR025
substance,measurement,setting,value
Lestaurtinib,potency estimated from few doses,LATS1; [1],25.8 nM
same,potency estimated from few doses,LATS1; [2],40.9 nM
same,potency estimated from few doses,LATS1; [3],38.9 nM
same,potency estimated from few doses,LATS1; [4],13.4 nM
same,potency estimated from few doses,"LATS1; compound concentrations:100 nM and 1000 nM (sheet 'Lestaurtinib' of Supplementary Table 1),run:Lestaurtinib_02724_R3,Plate:MR021",13.2 nM
same,potency estimated from few doses,"LATS1; compound concentrations:100 nM and 1000 nM (sheet 'Lestaurtinib' of Supplementary Table 1),run:Lestaurtinib_02741_R2,Plate:MR023",27 nM
same,potency estimated from few doses,"LATS1; compound concentrations:100 nM and 1000 nM (sheet 'Lestaurtinib' of Supplementary Table 1),run:Lestaurtinib_02748_R1,Plate:MR024",36.2 nM
same,potency estimated from few doses,"LATS1; compound concentrations:100 nM and 1000 nM (sheet 'Lestaurtinib' of Supplementary Table 1),run:Lestaurtinib_02748_R3,Plate:MR024",56.4 nM
same,potency estimated from few doses,LATS1; [5],27.3 nM
same,potency estimated from few doses,LATS1; [6],32.9 nM
same,potency estimated from few doses,"LATS1; compound concentrations:100 nM and 1000 nM (sheet 'Lestaurtinib' of Supplementary Table 1),run:Lestaurtinib_02752_R3,Plate:MR025",52.3 nM
same,potency estimated from few doses,"LATS1; compound concentrations:100 nM and 1000 nM (sheet 'Lestaurtinib' of Supplementary Table 1),run:Lestaurtinib_02765_R1,Plate:MR026",40.4 nM
same,potency estimated from few doses,"LATS1; compound concentrations:100 nM and 1000 nM (sheet 'Lestaurtinib' of Supplementary Table 1),run:Lestaurtinib_02765_R2,Plate:MR026",48.6 nM
same,potency estimated from few doses,"LATS1; compound concentrations:100 nM and 1000 nM (sheet 'Lestaurtinib' of Supplementary Table 1),run:Lestaurtinib_02765_R3,Plate:MR026",66.7 nM
same,potency estimated from few doses,"LATS1; compound concentrations:100 nM and 1000 nM (sheet 'Lestaurtinib' of Supplementary Table 1),run:Lestaurtinib_02768_R1,Plate:MR028",31.7 nM
same,potency estimated from few doses,"LATS1; compound concentrations:100 nM and 1000 nM (sheet 'Lestaurtinib' of Supplementary Table 1),run:Lestaurtinib_02795_R1,Plate:MR022",15.1 nM
same,potency estimated from few doses,"LATS1; compound concentrations:100 nM and 1000 nM (sheet 'Lestaurtinib' of Supplementary Table 1),run:Lestaurtinib_02795_R3,Plate:MR022",46.9 nM
same,potency estimated from few doses,"LATS1; compound concentrations:100 nM and 1000 nM (sheet 'Lestaurtinib' of Supplementary Table 1),run:Lestaurtinib_02802_R1,Plate:MR029",38.6 nM
same,potency estimated from few doses,"LATS1; compound concentrations:100 nM and 1000 nM (sheet 'Lestaurtinib' of Supplementary Table 1),run:Lestaurtinib_02802_R2,Plate:MR029",26 nM
same,potency estimated from few doses,"LATS1; compound concentrations:100 nM and 1000 nM (sheet 'Lestaurtinib' of Supplementary Table 1),run:Lestaurtinib_02896_R1,Plate:MR030",15.1 nM
same,potency estimated from few doses,"LATS1; compound concentrations:100 nM and 1000 nM (sheet 'Lestaurtinib' of Supplementary Table 1),run:Lestaurtinib_02896_R2,Plate:MR030",27.9 nM
same,potency estimated from few doses,"LATS1; compound concentrations:100 nM and 1000 nM (sheet 'Lestaurtinib' of Supplementary Table 1),run:Lestaurtinib_03172_R1,Plate:MR031",40.9 nM
same,potency estimated from few doses,"LATS1; compound concentrations:100 nM and 1000 nM (sheet 'Lestaurtinib' of Supplementary Table 1),run:Lestaurtinib_03172_R2,Plate:MR031",32.7 nM
same,potency estimated from few doses,"LATS1; compound concentrations:100 nM and 1000 nM (sheet 'Lestaurtinib' of Supplementary Table 1),run:Lestaurtinib_03172_R3,Plate:MR031",30.1 nM
same,potency estimated from few doses,"LATS1; compound concentrations:100 nM and 1000 nM (sheet 'Lestaurtinib' of Supplementary Table 1),run:Lestaurtinib_03252_R1,Plate:MR032",41.1 nM
same,potency estimated from few doses,"LATS1; compound concentrations:100 nM and 1000 nM (sheet 'Lestaurtinib' of Supplementary Table 1),run:Lestaurtinib_03260_R2,Plate:MR033",66 nM
same,potency estimated from few doses,"LATS1; compound concentrations:100 nM and 1000 nM (sheet 'Lestaurtinib' of Supplementary Table 1),run:Lestaurtinib_03260_R3,Plate:MR033",57.8 nM
same,potency estimated from few doses,"MAP2K2; compound concentrations:100 nM and 1000 nM (sheet 'Lestaurtinib' of Supplementary Table 1),run:Lestaurtinib_02339_R1,Plate:MR001",1930 nM
same,potency estimated from few doses,"MAP2K2; compound concentrations:100 nM and 1000 nM (sheet 'Lestaurtinib' of Supplementary Table 1),run:Lestaurtinib_02339_R2,Plate:MR001",822 nM
same,potency estimated from few doses,"MAP2K2; compound concentrations:100 nM and 1000 nM (sheet 'Lestaurtinib' of Supplementary Table 1),run:Lestaurtinib_02339_R3,Plate:MR001",836 nM
same,potency estimated from few doses,"MAP2K2; compound concentrations:100 nM and 1000 nM (sheet 'Lestaurtinib' of Supplementary Table 1),run:Lestaurtinib_02364_R1,Plate:MR002",1210 nM
same,potency estimated from few doses,"MAP2K2; compound concentrations:100 nM and 1000 nM (sheet 'Lestaurtinib' of Supplementary Table 1),run:Lestaurtinib_02364_R2,Plate:MR002",1670 nM
same,potency estimated from few doses,"MAP2K2; compound concentrations:100 nM and 1000 nM (sheet 'Lestaurtinib' of Supplementary Table 1),run:Lestaurtinib_02367_R1,Plate:MR003",557 nM
same,potency estimated from few doses,"MAP2K2; compound concentrations:100 nM and 1000 nM (sheet 'Lestaurtinib' of Supplementary Table 1),run:Lestaurtinib_02367_R2,Plate:MR003",665 nM
same,potency estimated from few doses,"MAP2K2; compound concentrations:100 nM and 1000 nM (sheet 'Lestaurtinib' of Supplementary Table 1),run:Lestaurtinib_02367_R3,Plate:MR003",2220 nM
same,potency estimated from few doses,"MAP2K2; compound concentrations:100 nM and 1000 nM (sheet 'Lestaurtinib' of Supplementary Table 1),run:Lestaurtinib_02407_R1,Plate:MR005",96.3 nM
same,potency estimated from few doses,"MAP2K2; compound concentrations:100 nM and 1000 nM (sheet 'Lestaurtinib' of Supplementary Table 1),run:Lestaurtinib_02407_R2,Plate:MR005",143 nM
same,potency estimated from few doses,"MAP2K2; compound concentrations:100 nM and 1000 nM (sheet 'Lestaurtinib' of Supplementary Table 1),run:Lestaurtinib_02407_R3,Plate:MR005",794 nM
same,potency estimated from few doses,"MAP2K2; compound concentrations:100 nM and 1000 nM (sheet 'Lestaurtinib' of Supplementary Table 1),run:Lestaurtinib_02422_R3,Plate:MR006",1800 nM
same,potency estimated from few doses,"MAP2K2; compound concentrations:100 nM and 1000 nM (sheet 'Lestaurtinib' of Supplementary Table 1),run:Lestaurtinib_02437_R1,Plate:MR007",159 nM
same,potency estimated from few doses,"MAP2K2; compound concentrations:100 nM and 1000 nM (sheet 'Lestaurtinib' of Supplementary Table 1),run:Lestaurtinib_02437_R2,Plate:MR007",1370 nM
same,potency estimated from few doses,"MAP2K2; compound concentrations:100 nM and 1000 nM (sheet 'Lestaurtinib' of Supplementary Table 1),run:Lestaurtinib_02437_R3,Plate:MR007",98.9 nM
same,potency estimated from few doses,"MAP2K2; compound concentrations:100 nM and 1000 nM (sheet 'Lestaurtinib' of Supplementary Table 1),run:Lestaurtinib_02438_R1,Plate:MR008",1800 nM
same,potency estimated from few doses,"MAP2K2; compound concentrations:100 nM and 1000 nM (sheet 'Lestaurtinib' of Supplementary Table 1),run:Lestaurtinib_02438_R2,Plate:MR008",876 nM
same,potency estimated from few doses,"MAP2K2; compound concentrations:100 nM and 1000 nM (sheet 'Lestaurtinib' of Supplementary Table 1),run:Lestaurtinib_02438_R3,Plate:MR008",745 nM
same,potency estimated from few doses,"MAP2K2; compound concentrations:100 nM and 1000 nM (sheet 'Lestaurtinib' of Supplementary Table 1),run:Lestaurtinib_02443_R2,Plate:MR009",782 nM
same,potency estimated from few doses,"MAP2K2; compound concentrations:100 nM and 1000 nM (sheet 'Lestaurtinib' of Supplementary Table 1),run:Lestaurtinib_02443_R3,Plate:MR009",924 nM
same,potency estimated from few doses,"MAP2K2; compound concentrations:100 nM and 1000 nM (sheet 'Lestaurtinib' of Supplementary Table 1),run:Lestaurtinib_02473_R1,Plate:MR010",838 nM
same,potency estimated from few doses,"MAP2K2; compound concentrations:100 nM and 1000 nM (sheet 'Lestaurtinib' of Supplementary Table 1),run:Lestaurtinib_02482_R1,Plate:MR011",1400 nM
same,potency estimated from few doses,"MAP2K2; compound concentrations:100 nM and 1000 nM (sheet 'Lestaurtinib' of Supplementary Table 1),run:Lestaurtinib_02482_R2,Plate:MR011",1360 nM
same,potency estimated from few doses,"MAP2K2; compound concentrations:100 nM and 1000 nM (sheet 'Lestaurtinib' of Supplementary Table 1),run:Lestaurtinib_02482_R3,Plate:MR011",1300 nM
same,potency estimated from few doses,"MAP2K2; compound concentrations:100 nM and 1000 nM (sheet 'Lestaurtinib' of Supplementary Table 1),run:Lestaurtinib_02487_R3,Plate:MR012",1300 nM
same,potency estimated from few doses,"MAP2K2; compound concentrations:100 nM and 1000 nM (sheet 'Lestaurtinib' of Supplementary Table 1),run:Lestaurtinib_02496_R3,Plate:MR013",1430 nM
same,potency estimated from few doses,"MAP2K2; compound concentrations:100 nM and 1000 nM (sheet 'Lestaurtinib' of Supplementary Table 1),run:Lestaurtinib_02566_R2,Plate:MR014",1240 nM
same,potency estimated from few doses,"MAP2K2; compound concentrations:100 nM and 1000 nM (sheet 'Lestaurtinib' of Supplementary Table 1),run:Lestaurtinib_02566_R3,Plate:MR014",835 nM
same,potency estimated from few doses,"MAP2K2; compound concentrations:100 nM and 1000 nM (sheet 'Lestaurtinib' of Supplementary Table 1),run:Lestaurtinib_02572_R1,Plate:MR015",1370 nM
same,potency estimated from few doses,"MAP2K2; compound concentrations:100 nM and 1000 nM (sheet 'Lestaurtinib' of Supplementary Table 1),run:Lestaurtinib_02577_R1,Plate:MR016",1370 nM
same,potency estimated from few doses,"MAP2K2; compound concentrations:100 nM and 1000 nM (sheet 'Lestaurtinib' of Supplementary Table 1),run:Lestaurtinib_02577_R2,Plate:MR016",883 nM
same,potency estimated from few doses,"MAP2K2; compound concentrations:100 nM and 1000 nM (sheet 'Lestaurtinib' of Supplementary Table 1),run:Lestaurtinib_02577_R3,Plate:MR016",852 nM
same,potency estimated from few doses,"MAP2K2; compound concentrations:100 nM and 1000 nM (sheet 'Lestaurtinib' of Supplementary Table 1),run:Lestaurtinib_02584_R3,Plate:MR017",1580 nM
same,potency estimated from few doses,"MAP2K2; compound concentrations:100 nM and 1000 nM (sheet 'Lestaurtinib' of Supplementary Table 1),run:Lestaurtinib_02601_R1,Plate:MR018",728 nM
same,potency estimated from few doses,"MAP2K2; compound concentrations:100 nM and 1000 nM (sheet 'Lestaurtinib' of Supplementary Table 1),run:Lestaurtinib_02606_R1,Plate:MR019",691 nM
same,potency estimated from few doses,"MAP2K2; compound concentrations:100 nM and 1000 nM (sheet 'Lestaurtinib' of Supplementary Table 1),run:Lestaurtinib_02606_R3,Plate:MR019",1150 nM
same,potency estimated from few doses,MAP2K2; [1],976 nM
same,potency estimated from few doses,MAP2K2; [2],1760 nM
same,potency estimated from few doses,MAP2K2; [3],1490 nM
same,potency estimated from few doses,MAP2K2; [4],1320 nM
same,potency estimated from few doses,"MAP2K2; compound concentrations:100 nM and 1000 nM (sheet 'Lestaurtinib' of Supplementary Table 1),run:Lestaurtinib_02724_R2,Plate:MR021",1510 nM
same,potency estimated from few doses,"MAP2K2; compound concentrations:100 nM and 1000 nM (sheet 'Lestaurtinib' of Supplementary Table 1),run:Lestaurtinib_02741_R3,Plate:MR023",875 nM
same,potency estimated from few doses,"MAP2K2; compound concentrations:100 nM and 1000 nM (sheet 'Lestaurtinib' of Supplementary Table 1),run:Lestaurtinib_02748_R2,Plate:MR024",1490 nM
same,potency estimated from few doses,MAP2K2; [5],842 nM
same,potency estimated from few doses,MAP2K2; [6],925 nM
